AmpC detergent: AmpC beta-lactamase inhibition with detergent present; AID 485294; Potency, µM (highest dose often 114 µM), for inactives: top-dose activity change, negative = inhibition, hits mostly inhibitors; AmpC hydrolysis of nitrocefin, absorbance 480 nm, 0.01% Triton; hit rate 0.041% among 370,000; P00811;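 also: 0% = no-compound wells and -100% = no-enzyme wells; nearly all actives have a fitted effect of over 25% in size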
Target sequence (P00811 whole entry, looked up): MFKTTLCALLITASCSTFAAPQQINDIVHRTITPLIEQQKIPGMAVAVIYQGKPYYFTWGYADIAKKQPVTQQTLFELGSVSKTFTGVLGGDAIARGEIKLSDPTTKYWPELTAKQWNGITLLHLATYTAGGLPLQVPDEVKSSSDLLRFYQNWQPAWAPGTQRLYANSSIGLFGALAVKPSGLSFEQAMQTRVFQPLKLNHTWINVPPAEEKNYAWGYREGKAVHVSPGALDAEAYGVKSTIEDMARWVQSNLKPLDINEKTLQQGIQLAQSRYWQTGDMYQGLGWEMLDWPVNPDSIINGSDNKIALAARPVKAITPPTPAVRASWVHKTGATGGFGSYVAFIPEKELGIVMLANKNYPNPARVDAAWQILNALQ
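20 mM phosphate pH 7.0 + 0.01% (detergent screen) or 0.0001% Triton X-100; 5.3 nM AmpC reagent; cpd preinc 15 min RT; nitrocefin (800 uM stock) to start; A480 q20 s × 4 min; Activity was normalised to no-enzyme and no-compound control wells.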
Sm TGR block: inhibitors of Schistosoma mansoni thioredoxin glutathione reductase; Q962Y6; purified TGR, DTNB reduction, TNB absorbance 405 nm; Potency, µM (doses to about 114 µM), for the others: at the highest dose activity change, negative = inhibition, hits mostly inhibitors; hit rate 3% among 360,000; AID 485364; also: nearly all actives have a fitted effect of over 60% in size
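TGR 20 nM + NADPH 100 uM (dispensed conc.), cpd preinc 15 min RT; start with NADPH (500 uM addition) then DTNB (15 mM addition). Kinetic TNB absorbance, 405 nm filter. Four-parameter Hill fit across titration.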
AmpC inh no detg: blocks E. coli AmpC beta-lactamase in detergent-free assay | AmpC nitrocefin hydrolysis, absorbance 480 nm, 0.0001% Triton | Potency, µM (series often up to 57.1 µM), inactives show at the top dose activity change, negative = inhibition, hits mostly inhibitors | hit rate 0.52% among 330,000 | AID 485341;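 also: plate controls were no compound for no effect and no enzyme for full effect; nearly all actives have a fitted effect of over 20% in size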
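20 mM phosphate pH 7.0 + 0.01% (detergent screen) or 0.0001% Triton X-100; 5.3 nM AmpC reagent; cpd preinc 15 min RT; nitrocefin (800 uM stock) to start; A480 q20 s × 4 min; Activity was normalised to no-enzyme and no-compound control wells.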
* = called active by the depositor; ? = inconclusive; / = no result shown; [ ] = another dose, or the depositor's remark. Hits are enriched below; roughly 3.3% of the tested compounds scored in any of these assays. Calls follow the shape of the dose curve; as a rule, active = well fitted curve in the direction sought with a large enough effect; inconclusive = small, poorly fitted or top-dose-only effect, or another doubt; inactive = no such curve, though single readings can be large; an effect the other way counts as inactive or inconclusive. Unless noted, % is scaled to controls: 0 for no effect and ±100 for the full control effect; potency is read from the fitted curve at half-maximal effect.

SMILES	AmpC detergent	Sm TGR block	AmpC inh no detg
CCOC(=O)c1c(C)oc2c(F)c(F)c(F)c(F)c2c1=O	-4%	32µM*	-32%
CC(=O)C(Sc1nc(N(C)C)nc(N(C)C)n1)C(=O)Nc1ccccc1 (configuration not stated)	?	5%	-9%[2.29 µM]
CC1(C)S[C@@H]2[C@H](NC(=O)[C@H](N)c3ccccc3)C(=O)N2[C@H]1C(=O)OC1OC(=O)c2ccccc21 (some centres not stated)	63µM*	-13%	0.22µM*
Cn1cccc1C(=O)NC(=O)COC(=O)c1ccc(S(C)(=O)=O)c([N+](=O)[O-])c1	/	/	13%
CCOc1cccc(C(=O)N(Cc2ccco2)C2CCS(=O)(=O)C2)c1 (configuration not stated)	0%	35µM*	-8%
CN1CCN(c2ccc(NC(=O)c3ccc(-c4ccc(Br)cc4)o3)cc2)CC1	0%	-7%	-13%[2.29 µM]
Cc1ccccc1N/C(=C(/C(Cl)=C(Cl)Cl)[N+](=O)[O-])n1nnc2ccccc21	-2%	14µM*	/
CC(C)=CCc1c(O)c(CC=C(C)C)c2c(c1O)C(=O)CC(c1ccc(O)cc1)O2 (configuration not stated)	14%	20%	14µM*
Cc1ccc(SC(C)C(=O)O/N=C(\N)c2ccncc2)cc1 (configuration not stated)	3%	40µM*	46%
Cc1ccc(N(C)C(=O)N2CCN(S(=O)(=O)c3c(C)cc(C)cc3C)CC2)cc1	-4%	2%	89%
Cc1cc(C)c(NC(=O)/C=C\C(=O)O)c([N+](=O)[O-])c1	3%	16µM*	0%
CCN1CCN(C(=O)CS(=O)Cc2nc(-c3cccc(C)c3)oc2C)CC1 (configuration not stated)	-10%	40µM*	17%
Cc1ccc(-c2ccc(CCC(=O)O)n2-c2ccc(O)cc2)cc1	-5%	25µM*	-48%
NC(N)=NS(=O)(=O)c1ccc(NC(=S)NC(=O)c2ccccc2)cc1	-7%	16µM*	-17%
O=C(N/N=C/c1ccc(OCc2ccccc2)cc1)c1ccncc1	-5%	-3%	-6%
CSCC(=O)Nc1cc(C)on1	4%	11%	-5%
O=C(NCCCc1ccccc1)C1CCN(S(=O)(=O)c2ccc(F)cc2)CC1	2%	-1%	36%
CC1(C)NC(=O)N(CC(=O)N2CCN(c3cccc(Cl)c3)CC2)C1=O	-15%	1%	-4%
CN=c1scc(-c2ccc([N+](=O)[O-])cc2)n1/N=C/c1ccco1	2%	0%	-31%
Cc1cc2cc(C(c3nnnn3Cc3ccccc3)N3CCc4ccccc43)c(=O)[nH]c2cc1C (configuration not stated)	7%	45µM*	-21%
C[C@H](CO)N1C[C@H](C)[C@@H](CN(C)Cc2ccccc2)Oc2c(NS(=O)(=O)c3cn(C)cn3)cccc2C1=O	/	/	113%
CC(C)(C)C1CCc2c(sc(NC(=O)CSc3nnc(-c4ccccc4)o3)c2C#N)C1 (configuration not stated)	2%	-3%	-50%
COc1ccc(-c2nnc(NC(=O)C3=COCCO3)o2)cc1	?	-12%	-20%
CCOC(=O)/C=C/C(=O)Nc1ccc(S(=O)(=O)N2CCc3ccccc32)cc1	-11%	-19%	16µM*
O=S(=O)(NN=C1CCCCCC1)c1ccccc1	0%	-1%	-21%
SMILES	AmpC detergent	Sm TGR block	AmpC inh no detg
COc1ccc(S(=O)(=O)N2CCOCC2)cc1NC(=O)Cc1ccc(Cl)c(Cl)c1	?	5%	36%
O=C(O)CSC1CC(=O)N(c2ccc(Br)cc2)C1=O (configuration not stated)	1%	45µM*	16%
Cn1nccc1CNC(=O)c1c(Cl)cnn1C	?	-10%	-13%
CC1CCN(C(=O)/C(=C\c2cccs2)NC(=O)c2ccccc2)CC1	-1%	4µM*	-48%
CCOC(=O)c1noc2ncn(CC(=O)Nc3cc(Cl)ccc3OC)c(=O)c12	25%	6%	/
Cc1cccc(NC(=O)C2CC(=O)n3cnnc3S2)c1 (configuration not stated)	2%	0.4µM*	-20%
S=C(NCCc1ccccc1)Nc1ccc(Cl)cc1Cl	-8%	1%	-20%
COc1ccc(NC(=O)COc2ccc(-n3cnnn3)cc2)cc1OC	-6%	1%	-13%
COc1ccc(Cl)cc1NC(=S)Nc1cccc(C)c1	1%	-1%	-29%
O=C(Nc1csc([N+](=O)[O-])c1)Nc1ccccc1Cl	7%	-1%	-40%
COc1ccc(Cl)cc1NC(=O)NCc1cccnc1	5%	5%	21%
COc1ccc(S(=O)(=O)NCCCn2ccnc2)cc1C(C)(C)C	-13%	-16%	14%
CCc1ccc2oc(C(=O)Nc3nc(-c4ccccc4)ns3)c(C)c2c1	26%	3%	/
COc1cc(C(=O)NC(=S)Nc2ccc(Cl)c(C(=O)O)c2)cc(OC)c1OC	-9%	40µM*	-16%
Cc1ccc(CNS(=O)(=O)c2cc3c(cc2Cl)NC(=O)CO3)o1	21%	32µM*	/
Cc1ccn2c(Nc3ccc4c(c3)OCCO4)c(-c3ccc(C)o3)nc2c1	21%	0%	/
COC(=O)C1=C(C)NC2=C(C(=O)CCC2)C1c1ccsc1 (configuration not stated)	-12%	6%	-7%
Cc1cccc(N=C2NC(=O)/C(=C/c3cccn3C)S2)c1C	4%	?	-25%
CC(=O)N(Cc1cccnc1)c1nc2ccc(F)cc2s1	-1%	6%	/
Cc1cc(NC(=O)c2noc3c2CCc2ccccc2-3)n(-c2ccccc2)n1	2%	6%	1µM*
CN(C)c1ccc(C(CC(=O)O)NC(=O)c2ccc(Cl)cc2)cc1 (configuration not stated)	?	32µM*	-16%
CSc1nsc(SCC(=O)NC2CCCCC2)n1	?	-11%	-14%
Cc1nn(C(C)C(=O)c2cccc(Cl)c2)c(C)c1[N+](=O)[O-] (configuration not stated)	-6%	11%	-11%
CC(C)COc1ccc(C(=O)NC(=S)Nc2ccc(CN3CCOCC3)cc2)cc1	?	-2%	-16%
O=C(c1ccc(CS(=O)Cc2ccccc2Cl)o1)N1CCN(c2ccccn2)CC1 (configuration not stated)	-6%	?	61%
SMILES	AmpC detergent	Sm TGR block	AmpC inh no detg
COC(=O)c1ccsc1NC(=O)CCS(=O)(=O)c1ccccc1	7%	10µM*	-3%
Cc1ccccc1NC(=S)Nc1ccc(Br)cc1	?	-22%	-26%
Cn1c(CCC(N)=O)nnc1SCC(=O)Nc1cc(S(=O)(=O)N2CCCC2)ccc1Cl	0%	0%	-8%
COCCc1nn2c(=O)cc(COC(=O)c3ccc4c(c3)OCO4)nc2s1	12%	-2%	/
CC1(C)CC(=O)c2sc(NS(C)(=O)=O)nc2C1	-6%	0%	/
CN1C2CCC1/C(=C\c1ccccc1F)C(=O)/C2=C/c1ccccc1F	-13%	20µM*	-27%
O=C(CCNC(=O)c1ccccc1Cl)NC1=NCCS1	?	-1%	-14%[11.4 µM]
Cc1ccc(S(=O)(=O)Nc2cccnc2Oc2ccc(Cl)cc2)cc1	3%	11%	-12%
